Sampled rows, rich in hits. Any-hit rate of the full collection: about 19%.
TDP1 cell CPT – DT40-hTDP1 cell growth loss with CPT | chicken DT40 Tdp1-/-;hTDP1 cells + 20 nM CPT, ATP luminescence, 48 h | Potency, µM (doses to about 46.2 µM), without a hit: at the top dose activity change, negative = growth inhibition, hits mostly inhibitors | 12% of 420,000 active | AID 686979; note: potency is the fitted concentration of half-maximal effect; % is set by controls: 0 for no effect and ±100 for the full control effect; nearly all actives have a fitted effect of over 55% in size
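Chicken DT40 Tdp1-/- cells stably complemented with human TDP1 were seeded at 400 cells/well in medium containing 20 nM camptothecin, exposed to pin-transferred compounds, and grown at 37 °C for at least 48 hr. Viability was read as ATP luminescence.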
IL1B secr inh – blocks inflammasome-driven IL-1 beta release; activity change, % at 57.5 µM; 4.7% of 360,000 active; THP-1 LPS/ATP IL-1B secretion, AlphaLISA, 16 h; active compounds read low; in the data active = activity change below about -50%; inconclusive = mostly about -30% to -49%; note: % is set by controls: 0 for no effect and ±100 for the full control effect
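THP-1 cells pretreated 1 hr with compounds (up to 57.5 uM final), then stimulated with LPS (250 ng/mL final) plus ATP (1.25 mM final); secreted IL-1B measured by AlphaLISA after 16 hr, decreased signal indicating inhibition.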
TGFb SMAD3 inh – TGF-b pathway inhibition. Potency, µM (series often up to 46.1 µM), for the others: at the top dose activity, negative = inhibition, hits mostly inhibitors. 1.2% of 410,000 active. HepG2 CAGA-GFP TGF-b/SMAD3 reporter, GFP fluorescence, 18 h; TGF-beta stimulated, 500 pg/mL final; note: potency is the fitted concentration of half-maximal effect; % is set by controls: 0 for no effect and ±100 for the full control effect; nearly all actives have a fitted effect of over 65% in size
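HEPG2 CAGA-GFP cells (1000/well, DMEM with 1% FBS) were pre-incubated 2 h at 37 degrees C, given compound by pin tool, then stimulated with TGF-beta at 500 pg/mL final for 18 h before per-cell GFP fluorescence imaging.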
S-ASM inh – blocks human secretory acid sphingomyelinase; AID 504937; 0.006% of 340,000 active; Potency, µM (series often up to 57.5 µM), inactives show at the highest dose activity change, negative = inhibition, hits mostly inhibitors; placental ASM, HMU-PC fluorogenic substrate, 60 min; note: potency is the fitted concentration of half-maximal effect
Target sequence (P17405 47-631 limits assumed): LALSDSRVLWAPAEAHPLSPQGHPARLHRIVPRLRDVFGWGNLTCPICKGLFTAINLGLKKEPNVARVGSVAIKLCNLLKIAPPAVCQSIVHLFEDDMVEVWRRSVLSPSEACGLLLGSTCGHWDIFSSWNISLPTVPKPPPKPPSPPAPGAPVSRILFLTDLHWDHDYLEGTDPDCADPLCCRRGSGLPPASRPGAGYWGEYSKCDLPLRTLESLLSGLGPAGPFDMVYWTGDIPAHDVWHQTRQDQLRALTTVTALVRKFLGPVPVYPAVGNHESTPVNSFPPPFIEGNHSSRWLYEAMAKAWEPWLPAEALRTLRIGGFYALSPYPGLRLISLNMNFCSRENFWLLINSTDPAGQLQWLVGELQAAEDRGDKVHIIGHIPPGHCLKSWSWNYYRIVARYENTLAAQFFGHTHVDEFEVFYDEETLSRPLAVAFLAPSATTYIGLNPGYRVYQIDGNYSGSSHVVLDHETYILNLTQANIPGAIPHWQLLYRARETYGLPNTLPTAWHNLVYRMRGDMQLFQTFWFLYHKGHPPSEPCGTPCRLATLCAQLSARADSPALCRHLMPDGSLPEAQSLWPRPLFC
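Steps: dispense placental human ASM, pin compound, wait 10 min at room temperature, add HMU-PC0 substrate at 9 uM final, incubate 60 min at 37 °C, add stop solution raising pH to 10, read fluorescence.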
HepG2 tox – HepG2 cytotoxicity, counter-screen for TGF-b inhibitors; 0.76% of 410,000 active; AID 588856; HepG2 CAGA-GFP viability, ATP luminescence, 18 h; Potency, µM (titrated, usually from 46.1 µM), inactives show top-dose activity change, negative = cytotoxicity, most hits filed as cytotoxic; note: potency is the fitted concentration of half-maximal effect
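CellTiter-Glo luminescence gave cytotoxicity after 18 hours at 37 degrees C. The cells were HepG2 CAGA-GFP in 1% FBS DMEM, stimulated with 500 pg/mL TGF-beta after compound addition. %Activity was normalised to no-cell wells (complete cell-killing) and DMSO (no toxicity), and curves were fitted and classified.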
DT40 TDP1 no CPT – qHTS for Inhibitors of human tyrosyl-DNA phosphodiesterase 1 (TDP1): qHTS in cells in absence of CPT; DT40 Tdp1-/- hTDP1 cells, no CPT, ATP luminescence, 48 h; Potency, µM (doses to about 46.2 µM), inactives show at the top dose activity change, negative = growth inhibition, hits mostly inhibitors; 15% of 420,000 active; AID 686978, 2013; note: potency is the fitted concentration of half-maximal effect; % is set by controls: 0 for no effect and ±100 for the full control effect; nearly all actives have a fitted effect of over 55% in size
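Seeded 400 DT40-hTDP1 cells/well (vehicle DMSO, no 20 nM CPT); pinned compounds; ≥48 hr at 37 °C; CellTiter-Glo luminescence as viability measure.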
The depositor's hits bear a star; i = inactive; ? = inconclusive; / = not tested or not shown; [ ] = dose if it differs, or a comment. Unless noted, calls come from the whole dose curve; as a rule, active = well fitted curve in the direction sought with a large enough effect; inconclusive = small, poorly fitted or top-dose-only effect, or another doubt; inactive = no such curve, though single readings can be large; an effect the other way counts as inactive or inconclusive.

SMILES	TDP1 cell CPT	IL1B secr inh	TGFb SMAD3 inh	S-ASM inh	HepG2 tox	DT40 TDP1 no CPT
COC(=O)[C@]12CCCCC=C1N(CCC1=CCCCC1)C(=O)[C@H](CC(=O)N1CCC(c3ccccc3)CC1)C2	?	7	/	/	/	16µM*
CCOC(=O)c1cc(-c2ccccc2)n(CCC(=O)NCCc2cccc(C)c2)c1C	16µM*	/	?	/	-34%	?
CCOc1ccc(/C=N/NC(=O)c2ccc(Cn3cc([N+](=O)[O-])cn3)o2)cc1	-20%	-4	-6%	-11%	-13%	-23%
COc1cccc(-c2ccc3ncnc(NC4CC4)c3c2)c1	16µM*	/	/	/	/	12µM*
O=C(c1ccc(N2CCCCC2)c([N+](=O)[O-])c1)N1CCOCC1	2%	-9	0%	-4%	-2%	-13%
CC(=O)Nc1cc(-c2cccc(F)c2)cn2c(-c3ccccc3)cnc12	18µM*	-8	-25%	/	-40%	?
CCOC(=O)N1CCC(NC(=O)c2cc(S(=O)(=O)NCCc3ccccc3)ccc2F)CC1	?	-11	-2%	/	-6%	?
Clc1ccc(-n2nnnc2-c2cnc(-c3ccncc3)nc2-c2cccs2)cc1	?	-28	-17%	-5%	-30%	?
O=C(NNC(=O)c1cc(Cl)ccc1O)c1ccc(NS(=O)(=O)c2cccs2)cc1	3%	51	-21%	-6%	-23%	10%
COc1ccc(-c2ccc(N3C(c4ccsc4)=Cc4ccc(F)cc4C3c3c[nH]c4ccccc34)cc2)cc1 (stereo unspecified)	?	32	/	/	/	18µM*
CCn1c(C)cc(O)c(C(=O)Nc2cccc(Cl)c2)c1=O	?	0	4%	-1%	13%	3.7µM*
C#CCOCCOCCOCCNc1nc(N2CCN(C(=O)CCCCCCCCCCNC(=O)[C@@H](CCSC)n3cc(CCO)nn3)CC2)nc(N2CCN(C(=O)CCCCCCCCCCNC(=O)[C@H](CO)n3cc(CCCCCN)nn3)CC2)n1	?	-82*	?	-7%	-29%	?
COC(=O)CSc1nc2ccc(NC(C)=O)cc2s1	-7%	-53*	-2%	0%	1%	1%
CCn1c(C)nc2cc(-c3nc4n(n3)Cc3ccccc3-4)ccc21	6.5µM*	?	-11%	-29%	1.3µM*	7.3µM*
O=C1C2CCC(C(O)C2)N1Cc1ccccc1 (stereo unspecified)	7%	1	0%	0%	0%	-2%
O=C(C1COc2ccccc2O1)N1CCN(c2nc3ccc([N+](=O)[O-])cc3s2)CC1 (stereo unspecified)	?	-7	10%	/	-3%	23µM*
COc1cc2[nH]c(=O)n(CCC(=O)N3CCN(c4cccc(C)c4C)CC3)c(=O)c2cc1OC	23µM*	34	13%	-9%	-21%	?
O=C(CNS(=O)(=O)c1ccc(Br)cc1)NCc1cccnc1	21%	i	-9%	0%	-9%	-8%
CC(C)(C)c1ccc(C(=O)NNC(=O)c2ccc(Cl)cc2)cc1	0%	7	5%	-5%	-3%	?
Cc1ccc(S(=O)(=O)N2CCN(C(=O)c3cc4c(s3)CCC(C)C4)CC2)cc1 (stereo unspecified)	?	6	1%	0%	2%	16µM*
CCC1(C2CCN(C(=O)c3ccc4ccccc4c3)CC2)NC(=O)N(CCc2scnc2C)C1=O (stereo unspecified)	-4%[9.04 µM]	/	/	/	/	-20%
CCOC(=O)c1c(C)n(C)c2ccc(O)c(S(=O)(=O)c3ccccc3)c12	-21%	-17	-12%	3%	11%	-4%
CCOc1ccc(-n2cc(-c3ccccc3)c3c(N4CCN(c5ccccc5OC)CC4)ncnc32)cc1	12µM*	/	-2%	/	-10%	16µM*
Nc1nc(N)c(N)c(=O)[nH]1	?	/	12%	/	6%	-82%
NCCSc1c(-c2ccccc2)[nH]c2ccccc12	?	-21	-15%	-6%	-31%	21µM*
SMILES	TDP1 cell CPT	IL1B secr inh	TGFb SMAD3 inh	S-ASM inh	HepG2 tox	DT40 TDP1 no CPT
O=C(NNC(=O)c1ccccc1F)c1ccc(-c2ccccc2Cl)o1	3%	-52*	-9%	/	-8%	?
O=c1oc(=S)oc2c1[C@H](c1ccc(Cl)cc1)O[C@H](C1CCCC1)C2	?	28	/	/	/	23µM*
CC(C)(C)NC(=O)C(C1CC1)n1c(=O)c(-c2ccco2)nc2ccccc21 (stereo unspecified)	?	-12	/	/	/	16µM*
COc1cccc2cc(C(=O)NCc3ccccc3Cl)c(=O)oc12	10%	2	-4%	1%	-14%	0%
Cc1cc(C)cc(NC(=O)c2ccc(NC(=O)c3ccco3)cc2)c1	21µM*	/	-6%	-12%	1%	?
O=S(=O)(NCC(c1ccc2c(c1)OCO2)N1CCOCC1)c1ccc(F)cc1 (stereo unspecified)	0%	-6	11%	0%	12%	-5%
CCOc1ccc(NC(=O)c2nn(C)c3c2CS(=O)(=O)c2ccccc2-3)cc1	4%	/	12%	/	4%	-9%
COc1ccc(NC(=O)CCSc2nc(-c3ccc(OC)cc3)cc(C(F)(F)F)n2)cc1	-25%	/	-1%	/	-34%	-18%
O=C(CCn1cccn1)N1CCCC(N2CCN(c3cccc(C(F)(F)F)c3)CC2)C1 (stereo unspecified)	?	2	?	-1%	3%	15µM*
O=C(Cn1ccc2ccccc2c1=O)NCC(=O)N1CCN(c2ccc(F)cc2)CC1	2%	-1	13%	0%	-4%	1%
CCOC(=O)c1c(CSc2ccccc2)n(C)c2ccc(O)c(CN3CCN(C)CC3)c12	?	0	?	0%	-31%	?
O=C(CC(c1cccs1)N1Cc2ccccc2C1=O)Nc1cccc(F)c1 (stereo unspecified)	?	/	-10%	/	-34%	?

Screening results from PubChem BioAssay.
